Only some compounds are listed: those with a hit (about 7.2% of all), similar ones and a draw of the others.
Sm TGR inh: qHTS Assay for the Inhibitors of Schistosoma Mansoni Peroxiredoxins; purified TGR, DTNB reduction, TNB absorbance 405 nm; Potency, µM (highest dose often 114 µM), without a hit: top-dose activity change, negative = inhibition, actives largely listed as inhibitors; hit rate 3% among 360,000; note: nearly all actives have a fitted effect of over 60% in size
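Kinetic colorimetric format: TGR-catalysed, NADPH-driven DTNB reduction monitored via TNB absorbance. Enzyme dispensed at 20 nM; compound exposure 15 min at room temperature before reaction start.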
RE007 growth inh: qHTS Assay for Inhibitors of the HIV-1 protein Vpr; hit rate 0.21% among 360,000; AID 651644, 2012; Potency, µM (series often up to 92.2 µM), for inactives: top-dose activity change, negative = less growth, most hits filed as inhibitors; S. pombe RE007 Vpr strain, BacTiter-Glo ATP luminescence, 24 h; active = well fitted falling curve with a large enough effect; inconclusive = small, poorly fitted or top-dose-only effect; inactive = no such curve, though single readings can be large or run the other way; note: nearly all actives have a fitted effect of over 50% in size
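Fission yeast RE007 carrying one integrated HIV-1 vpr copy, seeded at OD 0.01 in PMG+AL medium with 23 nL pinned compound. Grown 24 h at 30 degrees; viability read by BacTiter-Glo luminescence after 5 min.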
Lassa entry inh: qHTS for Inhibitors of binding or entry into cells for Lassa Virus; Lassa virus pseudotype entry inhibition, cell reporter; Potency, µM (highest dose often 37.9 µM), inactives show at the top dose activity change, negative = inhibition, hits mostly inhibitors; hit rate 1.2% among 300,000; AID 540256, 2011; calls by dose curve; tested in HEK293 cells; note: nearly all actives have a fitted effect of over 50% in size
FMDV antiviral: High Throughput Screening for Foot and Mouth Disease Virus Antivirals; AID 1159524, 2015; Potency, µM (series often up to 57.9 µM), for the others: at the top dose activity change, negative = inhibition, most hits filed as inhibitors; FMDV antiviral cell-based qHTS; hit rate 1.2% among 410,000; calls by dose curve; tested in HEK293T cells; note: read-out not given here; nearly all actives have a fitted effect of over 45% in size
HCV inhibitor: qHTS Assay for Inhibitors of Hepatitis C Virus (HCV) | Potency, µM (doses to about 41.8 µM), for inactives: at the highest dose activity change, negative = inhibition, usual class: inhibitors | hit rate 3.4% among 340,000 | Huh7.5.1 HCVcc-Cre infection, luciferase reporter, 44 h | AID 651820, 2012
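Infectious HCVcc-Cre (~0.5 moi) was added to cells just after compound, with cells seeded 4 h earlier at 1,000 per well. Luciferase activity after 44 h culture reported infection; substrate was incubated 15 min at room temperature before reading.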
MARV entry inh: qHTS for inhibitors of binding or entry into cells for Marburg Virus. AID 540276, 2011. Marburg virus pseudotyped entry inhibition, cell reporter. Potency, µM (doses to about 37.8 µM), for the others: at the highest dose activity change, negative = inhibition, usual class: inhibitors. hit rate 1.8% among 300,000; calls by dose curve; tested in HEK293 cells
* marks the source's active call; other numbers are inactive results; ? = inconclusive; . = no result shown; ! = not confirmed by another sample; [ ] = another dose, or the depositor's remark. Unless noted, calls come from the whole dose curve; as a rule, active = well fitted curve in the direction sought with a large enough effect; inconclusive = small, poorly fitted or top-dose-only effect, or another doubt; inactive = no such curve, though single readings can be large; an effect the other way counts as inactive or inconclusive. % is set by controls: 0 for no effect and ±100 for the full control effect; potency is the fitted concentration of half-maximal effect.

SMILES | Sm TGR inh | RE007 growth inh | Lassa entry inh | FMDV antiviral | HCV inhibitor | MARV entry inh
Cn1c(SCC(=O)c2ccc(F)cc2)nnc1-c1ccccc1Br | -6.6% | . | -14.4%[46.1 µM] | 20.0% | . | ?
O=C(NNC(=O)C1CCN(Cc2ccc(F)cc2Cl)CC1)Nc1ccc([N+](=O)[O-])cc1 | . | -8.4% | -17.1% | -22.4% | 11.2µM* | -2.6%
Cc1ccc2[nH]c3c(c2c1)CN(C(=O)CN1C[C@@H](C)O[C@@H](C)C1)CC3 | . | . | . | . | . | 6.5%
COc1cc2c(cc1OC)C1O[C@](CCCCN3C(=O)c4ccccc4C3=O)(C2)OC2=C1C(=O)OC1(CCCCC1)C2 | 4.47µM* | . | . | . | . | .
CCC1CCc2nc3sc(C(=O)Nc4ccc(F)cc4F)c(N)c3cc2C1 (configuration not stated) | 5.6% | . | 11.3%[46.1 µM] | 6.1% | . | 2.7%[46.1 µM]
CCOC(=O)c1c(NC(=S)N2CCN(C)CC2)sc2c1CCN(C(=O)OCC)C2 | 7.1% | -1.1% | -15.9%[46.1 µM] | -18.7% | 6.31µM* | ?
Cc1cccc(Nc2nc(C)nc3c2oc2ccccc23)c1 | 11.7% | -18.3% | . | 0.0% | 12.6µM* | .
C/C(CCC(=O)OC[C@@H]1O[C@H](C#Cc2ccccc2)C=C[C@@H]1Oc1ccc(C)cc1)=N/OC[C@@H](O)[C@H]1O[C@H]2OC(C)(C)O[C@H]2[C@@H]1O | . | . | . | . | . | -2.1%[14.2 µM]
Nc1nc(COC(=O)CCC(=O)c2ccccc2)nc(Nc2ccccc2)n1 | ? | -12.5% | 19.7% | -6.0% | -10.0% | 5.6%[46.1 µM]
N/C(=N/OC(=O)c1ccccc1Cl)c1ncc([N+](=O)[O-])s1 | ? | ? | ? | 17.6% | 11.2µM* | ?
Cc1ccc(Nc2cc(C)nc3ccccc23)c(C)c1 | . | -1.9% | -9.0% | ? | 31.6µM* | 10µM*
Cc1cc(/C=C2\C(=O)NC(=O)N(c3ccc(Cl)cc3)C2=O)c(C)n1C | . | -1.4% | . | -11.8% | -0.6% | .
COc1ccc2[nH]c(C)c(CCN(Cc3cccs3)C(=S)Nc3ccccc3)c2c1 | -21.9% | 9.1% | . | -0.9% | ? | -0.2%
O=C(Nc1ccc(F)cc1)Nc1ccccc1N1CCCCC1 | 2.8% | 1.2% | . | ? | 11.2µM* | .
O=C(Cn1nc(Cl)nc1Cl)c1ccc(F)cc1 | 9.0% | 10.0% | . | 8.3% | 19.4% | .
CCOCCOC(=O)c1[nH]c2c(c1C)C(=O)CC(c1ccccc1)C2 (configuration not stated) | -3.5% | 1.4% | ? | -19.9% | ? | ?
CCOC(=O)Cn1c(=O)n(CC2CCCO2)c2nc(-c3cccc(C)c3)nc(C(N)=O)c21 (configuration not stated) | 3.1% | . | 3.8%[46.1 µM] | ? | . | .
O=C(Cc1c[nH]c2ccccc12)N1CCC(n2c(C3CCCO3)nc3cc(C(F)(F)F)ccc32)CC1 (configuration not stated) | . | . | . | -5.8% | . | .
CC(C)Cn1c(-c2ccco2)csc1=Nc1cccnc1 | 56.2µM* | -0.3% | 11.6% | -17.0% | 1.8% | -13.9%
CCCCCCNC(=O)O[C@H]1Cn2c(=O)ccc(=O)n2[C@@H]2CN(S(=O)(=O)c3ccc(C)cc3)C[C@]12O | . | -3.0% | . | 17.8µM* | . | .
CN1/C(=C/C2CC(=O)N(c3ccc([N+](=O)[O-])cc3)C2=O)C(C)(C)c2ccccc21 (configuration not stated) | 12.6µM* | -20.9% | -10.1% | -5.6% | -12.7% | -1.0%
CCn1c(SCc2c(Cl)cccc2Cl)nnc1-c1nn(-c2ccccc2)ccc1=O | 100µM* | 2.8% | -2.9% | 12.6% | -10.7% | -11.9%
COC(=O)c1cc(-c2ccc(Cl)cc2)c2c(=O)[nH]c(=O)n(C)c2n1 | -0.5% | . | -3.9%[46.1 µM] | -17.9% | . | -8.3%[46.1 µM]
CC(=O)Nc1ccc(N(CC(O)Cn2c3ccccc3c3ccccc32)S(=O)(=O)c2ccc(C)cc2)cc1 (configuration not stated) | 4.3% | 5.0% | 11.2µM* | ? | ? | ?
Cc1ccc(S(=O)(=O)Nc2cc(-c3nn(C)c(=O)c4ccccc34)ccc2N2CCOCC2)cc1 | 56.2µM* | -6.9% | ? | 24.5% | ? | ?
SMILES | Sm TGR inh | RE007 growth inh | Lassa entry inh | FMDV antiviral | HCV inhibitor | MARV entry inh
COc1cccc(C(Nc2ccccc2)c2ccc3ccc(C)nc3c2O)c1 (configuration not stated) | . | -7.7% | . | -8.4% | . | .
CO[C@H]1[C@H](NC(=O)c2ccsc2)c2ccccc2C12CCN(Cc1ccc3c(c1)OCO3)CC2 | . | . | . | -2.8% | . | .
N#Cc1c(SCC(=O)Nc2nncs2)sc2c(O)cc(=O)[nH]c12 | 35.5µM* | 2.5% | 9.8% | -8.9% | 13.2% | 2.7%[46.1 µM]
NC1=NC(=O)/C(=C\c2ccco2)S1 | 3.16µM* | -22.2% | 10.9% | 35.7% | 12.9% | 1.1%[46.1 µM]
COCCn1c(-c2ccco2)csc1=Nc1cccnc1 | ? | -11.2% | -0.1% | -21.2% | -18.9% | 11.7%
Cc1ccc(-c2nc3cnccn3c2Nc2ccc3c(c2)OCO3)o1 | 50.1µM* | 1.9% | . | -28.2% | -9.0% | .
COC(=O)C1C(=O)C2=C(CC1C)NC(C)=C(C(=O)OCCOc1ccccc1)C2c1ccc(C)o1 (configuration not stated) | -32.8% | 4.5% | ? | -19.8% | 12.6µM* | ?
CCOC(=O)CC1N=NN=N1 | . | . | . | . | . | 18.8%[46.1 µM]
Cc1csc(C(=O)O)c1NC(=O)c1ccc(F)cc1 | 89.1µM* | 3.9% | . | -24.3% | 8.4% | .
Cc1ccc2c(c1)CN(CCNC(=O)c1cc3ccccc3oc1=O)CC(C)O2 (configuration not stated) | . | . | . | 0.0% | . | .
NC(=O)c1c(NC(=O)c2cccs2)sc2c1CCCCCC2 | 0.0% | 7.0% | ? | . | 10µM* | ?
O=C(CCCO)NNc1c2ccccc2nc2ccccc12 | 1.3% | -0.8% | -5.2% | -3.2% | 1µM* | 8.1%[46.1 µM]
CSc1nc(O)c(C(c2ccccc2Cl)c2c(O)nc(SC)[nH]c2=O)c(=O)[nH]1 | . | 7.0% | -2.5%[46.1 µM] | 22.4% | 3.6% | ?
O=C1CCC/C(=N/Nc2ccc(Cl)cc2)C1 | 12.6µM* | -12.1% | . | 7.8% | ? | .
O=C(CCN1C(=O)C2CCCCC2C1=O)Nc1nc2ccc(F)cc2s1 (configuration not stated) | -33.9% | -1.5% | 11.2µM* | -16.7% | 4.4% | ?
Nc1cc(-c2ccncc2)c[nH]c1=O | 39.8µM* | -1.6% | 5.4% | 0.0% | -0.1% | 22.0%
CCOC(=O)c1cnc2ccc(C(=O)OC)cc2c1NCCN1CCOCC1 | 31.6µM* | -14.1% | 1.4% | . | -20.7% | -26.2%
Cc1c(Cl)cccc1NC(=S)NCCc1ccc(F)cc1 | -6.9% | -0.2% | -17.6% | 20.6% | 10.0% | 6.7%
CCOC(=O)[C@]12Cc3ccccc3[C@H]1N(CCC(=O)OC)C(=O)c1cc(OC)ccc12 | . | 76.9% | . | 28.2µM* | . | .
